This passage reports Kd results from paper PMC5540273 (PLoS ONE, 2017).

In general, Kd refers to the constant that tells how readily two partners part at equilibrium. Read a low Kd as higher affinity.
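Note: kd values determined as follow-up on hits from a single-replicate KINOMEscan panel screen.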

One assay has as its system DDR1.
`CS(=O)(=O)CCNCc1nc(-c2ccc3ncnc(Nc4ccc(OCc5ccccc5)c(Cl)c4)c3c2)cs1.Cl` [GW582764] had a Kd of over 10 µM.
Same read-out and setting: next, `Cc1ccc(NC(=O)Nc2ccc(Cl)cc2)cc1-c1ccc(C(=O)Nc2ccncc2)cc1` [GSK1398472]: 0.073 µM; `Nc1nccc(-c2c(-c3ccc(F)cc3)ncn2C2CCN(Cc3ccccc3)CC2)n1` [SB-219980]: 0.14 µM; `CS(=O)(=O)Cc1ccc(Nc2nccc(-c3c(-c4cccc(NC(=O)C5CCCCC5)c4)nn4ncccc34)n2)cc1` [GSK350559]: 0.023 µM.
Still for that read-out and setting: the same measure for `COc1ccc2cc(-c3nc(-c4ccccc4C(C)C)[nH]c3-c3ccncc3)ccc2c1` [SB-660566]: 0.33 µM; for `Cc1ccc(NC(=O)Nc2ccc(Cl)c(C(F)(F)F)c2)cc1-c1ccc(C(=O)Nc2ccncc2)cc1` [GSK1398470]: 0.12 µM; for `Cc1ccc(NC(=O)Nc2ccccc2)cc1-c1ccc(C(=O)Nc2ccncc2)cc1` [GSK1398471]: 0.18 µM.
On the same count and under the same terms, next, `COc1cccc(NC(=O)Nc2ccc(C)c(-c3ccc(C(=O)Nc4ccncc4)cc3)c2)c1` [GSK1398474]: 0.27 µM; `COc1ccc(Nc2nccc(N3CCC(NC(=O)c4cc5ccccc5s4)C3)n2)cc1` (stereo not drawn) [GSK1379738]: over 10 µM.
In turn, `COc1cccc(C2=C(Nc3cc(Cl)c(O)c(Cl)c3)C(=O)NC2=O)c1` [SB-390767] showed a Kd of over 10 µM.
The same measure, in the same setting: next, `Cc1ccc(NC(=O)c2ccc(Cl)cc2)cc1-c1ccc(C(=O)Nc2ccncc2)cc1` [GSK1398467]: 0.71 µM; `Cc1ccc(NC(=O)Nc2ccccc2F)cc1-c1ccc(C(=O)Nc2ccncc2)cc1` [GSK1398477]: 0.18 µM.

Another assay concerns T1, DMPK2.
T1 construct: gene CDC42BPG
For the compound `CCn1c(-c2c(N)noc2C)nc2cnccc21` [SB-737856], the Kd was over 10 µM.
Still for that read-out and setting: next, `CC(=O)c1c(C)c2cnc(Nc3ccc(N4CCNCC4)cn3)nc2n(C2CCCC2)c1=O`: over 10 µM; `Fc1ccc(-c2nc3n(c2-c2ccncc2)CCS3)cc1` [GI98581]: 1.2 µM; `Fc1ccc(-c2nn3cccc(F)c3c2-c2ccncc2)cc1` [GW475620]: 1 µM.

Another assay concerns T2, DRAK1.
T2 construct: gene STK17A
On to `Cn1cncc1-c1cc2c(Nc3ccc(OCc4ccccc4)cc3)ncnc2cn1` [GW281179], for which the Kd was over 10 µM.
On the same count and under the same terms, next, `CC[C@@H]1CO[C@H](C(=O)Nc2ccccc2)CN1c1cc(-c2ccc3c(N)n[nH]c3c2)nc(NC)n1` [GSK2376236]: 0.22 µM; `CNc1nc(-c2ccc3c(N)n[nH]c3c2)cc(N2C[C@@H](C(=O)Nc3ccccc3)CC[C@H]2C)n1` [GSK2298859]: 0.089 µM.
On the same count and under the same terms, the same measure for `CNc1cc(-c2ccc3c(N)n[nH]c3c2)nc(N)n1` [GSK2224810]: 0.089 µM.
Take `CC(C)c1cc(-c2ccc3c(N)n[nH]c3c2)nc(N)n1` [GSK2250882]: binding was put at a Kd of 0.029 µM. Against the preceding compound, the Kd is about 3.1-fold lower.
